Each structure is given as a SMILES string. Among all 39,000 compounds or so, about 3,300 (8.5%) were called active. Only a selection was taken, and actives are over-represented in it overall.

This assay has as its system HepG2. As to the kind of experiment: cytotoxicity call (relative viability < 0.9). Particulars: 10 µM.
In the case of `C[C@@H]1CCCCO[C@@H](CN(C)Cc2ccncc2)[C@H](C)CN([C@H](C)CO)C(=O)c2cc(NC(=O)Nc3ccc4c(c3)OCO4)ccc2O1`, the cytotoxicity call is “inactive”.
`O=C(C[C@H]1CC[C@H]2[C@@H](COC[C@@H](O)CN2Cc2ccccc2F)O1)N[C@H]1CCN(Cc2ccccc2)C1`: the cytotoxicity call was “inactive”.
Regarding `C[C@@H]1CN([C@@H](C)CO)C(=O)c2cc(NC(=O)CCN3CCOCC3)ccc2O[C@H]1CN(C)C(=O)Nc1ccc2c(c1)OCO2`, the cytotoxicity call is “inactive”.
With `C[C@@H]1CCCCO[C@H](CN(C)Cc2ccc3c(c2)OCO3)[C@@H](C)CN([C@@H](C)CO)C(=O)c2cc(NC(=O)Nc3ccc(F)cc3)ccc2O1`, the cytotoxicity call is “active”.
The same measure for `Cc1ccc(S(=O)(=O)N2C[C@@H](O)COC[C@H]3O[C@@H](CC(=O)NCc4ccc(Cl)c(Cl)c4)CC[C@@H]32)cc1`: “inactive”; for `NC[C@H]1CCCN(C(=O)Nc2ccc(Oc3ccccc3)cc2)C1`: “inactive”.
As for `C[C@H]1CN([C@@H](C)CO)C(=O)Cc2cc(NC(=O)CCN3CCOCC3)ccc2O[C@@H]1CN(C)S(=O)(=O)c1cccs1`, the cytotoxicity call was “inactive”.
For `C[C@H]1CN([C@@H](C)CO)C(=O)Cc2cc(NC(=O)Nc3ccc(C(F)(F)F)cc3)ccc2O[C@H]1CN(C)S(C)(=O)=O`, the cytotoxicity call was “inactive”.
For `C[C@@H]1CN([C@H](C)CO)C(=O)c2c(c3ccccc3n2C)-c2ccccc2CO[C@@H]1CN(C)Cc1ccc(-c2ccccc2)cc1`, the cytotoxicity call is “inactive”.
For `C=CCOC(=O)[C@@H]1[C@H]2C(=O)O[C@H](c3ccccc3)[C@H](c3ccccc3)N2[C@H](c2ccc(OCCOC(=O)[C@@H]3C[C@@H]4C(=O)N5CCC[C@H]5C(=O)N4[C@@H]3c3ccc(O)cc3)cc2)[C@@]12C(=O)Nc1ccccc12`, the cytotoxicity call is “inactive”.
Turning to `C[C@H](CO)N1C[C@H](C)[C@@H](CN(C)Cc2ccccc2)Oc2c(NC(=O)c3ccc(-c4nccs4)cc3)cccc2C1=O`, the cytotoxicity call is “inactive”.
For `C[C@H](CO)N1C[C@H](C)[C@H](CN(C)Cc2ccc(Oc3ccccc3)cc2)Oc2ccc(NC(=O)CCCN(C)C)cc2C1=O`, the cytotoxicity call was “active”.
As to `OCC1OC(OC2C(O)C(CO)OC2(CO)OC2OC(CO)C(O)C(O)C2O)C(O)C(O)C1O` (centres undefined), the cytotoxicity call was “inactive”.
Regarding `C[C@@H]1CN([C@H](C)CO)C(=O)c2cc(NS(=O)(=O)c3ccccc3)ccc2O[C@@H]1CN(C)S(=O)(=O)c1ccc(F)cc1`, the cytotoxicity call was “inactive”.
On to `CN(C)C(=O)C[C@@H]1C=C[C@H](NC(=O)C2CCOCC2)[C@@H](CO)O1`, for which the cytotoxicity call was “inactive”.
`Nc1oncc1-c1ccc(Cl)cc1`: the cytotoxicity call is “inactive”.
Take `COc1cccc(S(=O)(=O)Nc2ccc3c(c2)[C@@H]2C[C@H](CC(=O)NCCc4ccccc4)O[C@@H](CO)[C@@H]2O3)c1`: the cytotoxicity call is “inactive”.
Take `C[C@@H]1CN([C@@H](C)CO)C(=O)c2cc(NC(=O)CCCCCC(=O)Nc3ccccc3N)ccc2O[C@@H]1CN(C)Cc1ccc(-c2ccccc2)cc1`: the cytotoxicity call is “active”.
For the molecule `COc1ccccc1S(=O)(=O)N1C[C@@H](O)COC[C@@H]2O[C@@H](CC(=O)O)CC[C@H]21`, the cytotoxicity call was “inactive”.
Take `C[C@@H]1CN([C@@H](C)CO)C(=O)c2cccc(NC(=O)Nc3ccc(F)cc3)c2O[C@H]1CN(C)Cc1ccc(Cl)c(Cl)c1`: the cytotoxicity call is “active”.
The result for `CO[C@@H]1CN(C)C(=O)c2ccc(NS(=O)(=O)c3cn(C)cn3)cc2OC[C@@H](C)N(Cc2cccc(F)c2)C[C@@H]1C` reads “inactive”.
For `COc1cccc(NC(=O)N(C)C[C@H]2Oc3ncc(C#Cc4cccnc4)cc3C(=O)N([C@H](C)CO)C[C@H]2C)c1`, the cytotoxicity call is “inactive”.
With `COc1ccc(S(=O)(=O)N(C)C[C@@H]2Oc3c(NC(=O)c4ccncc4)cccc3C(=O)N([C@@H](C)CO)C[C@@H]2C)cc1`, the cytotoxicity call was “inactive”.
For `COc1ccc([N+](=O)[O-])cc1CNCCO`, the cytotoxicity call was “inactive”.
The same measure for `C[C@@H]1ON(c2ccc(C(=O)OC(C)(C)C)cc2)[C@H](c2ccc(O)cc2)[C@H]1C(=O)N1C(=O)OC[C@H]1Cc1ccccc1`: “inactive”; for `S=c1[nH]nc(C2CCCCC2)[nH]1`: “inactive”; for `C[C@@H]1CCCCO[C@@H](CN(C)C(=O)CCC(F)(F)F)[C@@H](C)CN([C@H](C)CO)C(=O)c2cc(NS(=O)(=O)c3cccs3)ccc2O1`: “inactive”.
For the molecule `Cl.N=C(N)NCCCC(N)C(=O)O` (centres undefined), the cytotoxicity call was “inactive”.
As for `Nc1ncnc2c([C@@H]3N[C@H](CO)[C@@H](O)[C@H]3O)c[nH]c12`, the cytotoxicity call is “inactive”.
The same measure for `Cc1cc(C)c2c(c1)[C@@H](N(Cc1cc(C(F)(F)F)cc(C(F)(F)F)c1)c1nnn(C)n1)CCCN2C[C@H]1CC[C@H](C(=O)O)CC1`: “active”.
Consider `C=CC[C@@H](CC(=O)N(CCO)Cc1ccccc1)C(=O)N[C@H](COC(=O)[C@@H](CC=C)Cc1ccc(F)cc1)Cc1c[nH]c2ccccc12`, for which the cytotoxicity call is “active”.
For `C[C@@H]1CCCCO[C@@H](CN(C)CC2CCCCC2)[C@@H](C)CN([C@@H](C)CO)C(=O)c2cc(NC(=O)Nc3cccc4ccccc34)ccc2O1`, the cytotoxicity call was “active”.
The same measure for `O=C(C[C@@H]1C=C[C@@H](NC(=O)C2CCC2)[C@H](CO)O1)NCCCN1CCOCC1`: “inactive”.
In the case of `C[C@H](CO)N1C[C@H](C)[C@@H](CN(C)Cc2ccc(Oc3ccccc3)cc2)Oc2ccc(NS(=O)(=O)c3ccccc3)cc2CC1=O`, the cytotoxicity call was “inactive”.
Take `CN1C(=O)c2cc(NC(=O)c3cscn3)ccc2OC[C@@H]2O[C@H](CC(=O)N3CCOCC3)CC[C@@H]21`: the cytotoxicity call was “inactive”.
Take `C[C@@H]1CCCCO[C@@H](CN(C)Cc2ccc3c(c2)OCO3)[C@H](C)CN([C@@H](C)CO)C(=O)c2cc(NC(=O)C3CCCCC3)ccc2O1`: the cytotoxicity call was “inactive”.
As to `NNC(=O)c1cccc(C(=O)NO)c1`, the cytotoxicity call was “inactive”.
As for `C[C@@H]1CCCCO[C@H](CN(C)Cc2ccc(C(=O)O)cc2)[C@@H](C)CN([C@@H](C)CO)C(=O)c2cc(NC(=O)Cc3ccccc3)ccc2O1`, the cytotoxicity call was “inactive”.
For `COc1cccc(CN(C)C[C@@H]2OCc3ccccc3-c3c(n(C)c4ccccc34)C(=O)N([C@H](C)CO)C[C@H]2C)c1`, the cytotoxicity call is “inactive”.
For the molecule `CC(=O)N1C(=O)N(C(C)=O)[C@@H](O)[C@H]1O`, the cytotoxicity call is “inactive”.
The same measure for `COc1ccc(NC(=O)Nc2ccc3c(c2)C(=O)N([C@H](C)CO)C[C@@H](C)[C@H](CN(C)CC2CCCCC2)O3)cc1`: “inactive”; for `COc1ccc(NC(=O)N2C[C@H](O)COC[C@H]3O[C@@H](CC(=O)NC4Cc5ccccc5C4)CC[C@@H]32)cc1`: “inactive”.
As to `COc1cccc(C(=O)Nc2ccc3c(c2)C(=O)N(C)[C@@H]2CC[C@H](CC(=O)NCCCN4CCOCC4)O[C@@H]2CO3)c1`, the cytotoxicity call is “inactive”.
Turning to `COc1ccccc1O[C@@H](C)C(=O)NN`, the cytotoxicity call was “inactive”.
Take `Cc1noc(C)c1NC(=O)N(C)C[C@@H]1Oc2ccc(NC(=O)Nc3ccc(C(F)(F)F)cc3)cc2CC(=O)N([C@H](C)CO)C[C@@H]1C`: the cytotoxicity call was “inactive”.
The result for `CCCN(C)C[C@@H]1OCCCC[C@@H](C)Oc2ccc(NC(=O)CCC(F)(F)F)cc2C(=O)N([C@@H](C)CO)C[C@@H]1C` reads “inactive”; that for `C[C@@H]1CN([C@@H](C)CO)S(=O)(=O)c2ccc(C#C[C@@H](C)O)cc2O[C@@H]1CN(C)C(=O)c1ccccc1`, “inactive”.
`COc1ccc(S(=O)(=O)N(C)C[C@@H]2Oc3ccc(NC(=O)Nc4ccc(Cl)c(Cl)c4)cc3CC(=O)N([C@@H](C)CO)C[C@@H]2C)cc1Cl`: the cytotoxicity call was “active”.
With `C[C@@H]1CN([C@H](C)CO)C(=O)Cc2cc(NC(=O)Nc3ccc4c(c3)OCO4)ccc2O[C@@H]1CN(C)Cc1ccc(Oc2ccccc2)cc1`, the cytotoxicity call was “active”.
Take `O=C(C[C@H]1C[C@H]2c3cc(NS(=O)(=O)c4ccc(F)cc4)ccc3O[C@H]2[C@@H](CO)O1)NCCN1CCCCC1`: the cytotoxicity call is “inactive”.
Regarding `C[C@@H]1CN([C@@H](C)CO)C(=O)c2cc(NC(=O)c3ccncc3)ccc2O[C@@H](C)CCCCO[C@H]1CN(C)S(C)(=O)=O`, the cytotoxicity call was “inactive”.
As to `C[C@@H]1CN([C@H](C)CO)C(=O)c2cccc(NC(=O)c3ccncc3)c2O[C@@H]1CN(C)Cc1ccc(-c2ccccc2)cc1`, the cytotoxicity call is “inactive”.
The same measure for `C[C@@H]1CN([C@H](C)CO)C(=O)c2cccc(NS(=O)(=O)c3ccc(F)cc3)c2O[C@H]1CN(C)S(=O)(=O)c1ccc(F)cc1`: “inactive”.
In the case of `COc1ccc(S(=O)(=O)Nc2cccc3c2O[C@@H](CN(C)S(=O)(=O)c2ccccc2)[C@H](C)CN([C@H](C)CO)C3=O)cc1`, the cytotoxicity call was “inactive”.
Regarding `O=C1CSCCN1`, the cytotoxicity call was “inactive”.
Regarding `Cc1noc(C)c1S(=O)(=O)Nc1ccc2c(c1)C(=O)N([C@H](C)CO)C[C@@H](C)[C@@H](CN(C)C(=O)Nc1cccc3ccccc13)OCCCC[C@@H](C)O2`, the cytotoxicity call was “inactive”.
Take `C[C@@H]1CN([C@H](C)CO)C(=O)Cc2cc(NC(=O)Nc3ccc(F)cc3)ccc2O[C@@H]1CN(C)Cc1ccc(C(F)(F)F)cc1`: the cytotoxicity call is “active”.
With `COc1c(-c2coc3cc4c(cc3c2=O)CC(O)C(C)(C)O4)ccc2c1C=CC(C)(C)O2` (centres undefined), the cytotoxicity call was “active”.
Consider `C[C@@H]1CCCCO[C@H](CN(C)Cc2ccncc2)[C@@H](C)CN([C@@H](C)CO)C(=O)c2cc(NC(=O)Nc3ccc4c(c3)OCO4)ccc2O1`, for which the cytotoxicity call is “inactive”.
The result for `C[C@@H]1CCCCO[C@H](CN(C)Cc2ccccc2)[C@H](C)CN([C@H](C)CO)C(=O)c2cc(NC(=O)Nc3ccccc3)ccc2O1` reads “inactive”; that for `COc1ccc(C#Cc2ccc3c(c2)[C@]2(C(=O)N3)[C@H](c3ccccc3OCCO)N3[C@H](c4ccccc4)[C@H](c4ccccc4)OC(=O)[C@H]3[C@@H]2C(=O)N2CCN(c3ncccn3)CC2)cc1`, “active”; that for `Cc1noc(C)c1NC(=O)N[C@H]1C=C[C@H](CC(=O)N2CCN(C)CC2)O[C@H]1CO`, “inactive”.
The result for `Nc1ccc(-c2ccco2)cc1` reads “inactive”; that for `Cc1noc(C)c1NC(=O)Nc1ccc2c(c1)CC(=O)N([C@@H](C)CO)C[C@H](C)[C@H](CN(C)Cc1ccc(C(F)(F)F)cc1)O2`, “inactive”.
Consider `COc1ccc(CN(C)C[C@@H]2OCCCC[C@H](C)Oc3ccc(NC(=O)Nc4ccc(OC)cc4)cc3C(=O)N([C@@H](C)CO)C[C@@H]2C)cc1`, for which the cytotoxicity call is “active”.
For `C[C@@H]1CN([C@H](C)CO)C(=O)Cc2cc(N(C)C)ccc2O[C@@H]1CN(C)S(=O)(=O)c1cn(C)cn1`, the cytotoxicity call was “inactive”.
As to `COc1ccc(NC(=O)Nc2ccc3c(c2)C(=O)N([C@@H](C)CO)C[C@H](C)[C@H](CN(C)Cc2ccncc2)OCCCC[C@H](C)O3)cc1`, the cytotoxicity call was “inactive”.
On to `COc1ccc2c3c(n(c2c1)C)[C@H](CO)N(C[C@]13CCN(CC1)C(=O)c1ccncc1)C(=O)C1CCOCC1`, for which the cytotoxicity call is “inactive”.
As to `C[C@H](CO)N1C[C@H](C)[C@H](CN(C)Cc2ccc3c(c2)OCO3)OCCCC[C@H](C)Oc2ccc(NC(=O)Nc3cccc4ccccc34)cc2C1=O`, the cytotoxicity call is “active”.
On to `CO[C@H]1CN(C)C(=O)c2cc(NC(=O)c3ccc(F)cc3)ccc2OC[C@@H](C)N(C(=O)CN(C)C)C[C@H]1C`, for which the cytotoxicity call was “inactive”.
In the case of `C[C@@H]1CCCCO[C@@H](CN(C)CC2CCCCC2)[C@@H](C)CN([C@@H](C)CO)C(=O)c2cc(NS(=O)(=O)c3ccccc3)ccc2O1`, the cytotoxicity call was “inactive”.
For the molecule `C[C@@H]1CN([C@@H](C)CO)C(=O)c2cc(NC(=O)Nc3ccc(C(F)(F)F)cc3)ccc2O[C@@H]1CN(C)CC1CCCCC1`, the cytotoxicity call was “active”.
`CC(C)CC#Cc1ccc2c(c1)O[C@H](CN(C)C(=O)c1ccccn1)[C@H](C)CN([C@H](C)CO)S2(=O)=O`: the cytotoxicity call was “inactive”.
For `CO[C@H](C(=O)N(C)C[C@H]1OCc2ccccc2-c2c(n(C)c3ccccc23)C(=O)N([C@@H](C)CO)C[C@@H]1C)c1ccccc1`, the cytotoxicity call is “inactive”.
With `C[C@H](CO)N1C[C@H](C)[C@H](CN(C)C(=O)NC2CCCCC2)OCCCC[C@H](C)Oc2ccc(NS(=O)(=O)c3cccs3)cc2C1=O`, the cytotoxicity call is “inactive”.
In the case of `C[C@@H]1CCCCO[C@H](CN(C)CC2CCCCC2)[C@@H](C)CN([C@H](C)CO)C(=O)c2cc(NC(=O)CCC(F)(F)F)ccc2O1`, the cytotoxicity call is “inactive”.
Turning to `CC(C)C#Cc1cnc2c(c1)C(=O)N([C@@H](C)CO)C[C@H](C)[C@H](CN(C)S(=O)(=O)c1cn(C)cn1)O2`, the cytotoxicity call is “inactive”.
For the molecule `C[C@@H]1CCCCO[C@@H](CN(C)Cc2ccc(C(=O)Nc3ccccc3N)cc2)[C@H](C)CN([C@H](C)CO)C(=O)c2cc(N(C)C)ccc2O1`, the cytotoxicity call is “active”.
As for `N[C@H]1CCCC[C@@H]1N1C(=O)CSC1=O`, the cytotoxicity call was “inactive”.
Consider `C[C@@H]1CN([C@@H](C)CO)C(=O)c2cc(NS(=O)(=O)c3ccc(Cl)cc3)ccc2O[C@@H](C)CCCCO[C@@H]1CN(C)CC1CCCCC1`, for which the cytotoxicity call is “inactive”.
Consider `C[C@@H]1CCCCO[C@@H](CN(C)S(=O)(=O)c2ccc(F)cc2)[C@H](C)CN([C@@H](C)CO)C(=O)c2cc(NC(=O)Cc3ccccc3)ccc2O1`, for which the cytotoxicity call was “inactive”.
The same measure for `CS(=O)(=O)Nc1ccc2oc3c(OC(F)F)ccc(C(=O)Nc4c(Cl)cncc4Cl)c3c2c1`: “inactive”; for `C[C@H](CO)N1C[C@H](C)[C@H](CN(C)Cc2ccc(-c3ccccc3)cc2)Oc2ccc(NC(=O)c3ccncc3)cc2CC1=O`: “inactive”; for `NS(=O)(=O)c1ccc(O)c([N+](=O)[O-])c1`: “inactive”.

The values are drawn from the antibiotic and cytotoxicity screens of Wong et al. (2023).
